Assay outcomes deposited in PubChem BioAssay by several laboratories.
Hits are enriched below; roughly 8% of the tested compounds scored in any of these assays.
PostGolgi ctrl = yeast control strain growth, post-Golgi counter-screen; 98,000 tested, 5% active; efflux-deficient yeast background strain, growth absorbance A615, 16 h; inhibition, % at 10 µM; AID 738
PTK2B oligo ant = Pyk2 (human) oligomerization antagonism; Q14289; Q293 cells, Pyk2 FERM NanoBiT luminescence; stronger effect = lower value; z-score (the deposit names both 25 µM and 10 µM); 99,000 tested, 0.83% active; AID 1347419;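 active = Z-score of -3 or lower, scaled per plate to the spread of control and sample wells; inactive = z-score above -3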;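 note: negative z-score means lost luminescence so less FERM oligomerization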
Cav32 inh = blocks human Cav3.2 T-type calcium channel; O95180; Cav3.2-expressing cells, Fluo-4 calcium fluorescence FDSS; stronger effect = lower value; B-score at 10 µM; 100,000 tested, 4% active; AID 449739;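 active = single-dose well whose peak fluorescence ratio is a statistical outlier from its plate by either plate-standardised score or position-corrected B-score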
PostGolgi yeast = growth inhibition of a yeast mutant, post-Golgi transport screen | post-Golgi transport phenotypic cell assay | inhibition, % at 10 µM | 98,000 tested, 0.9% active;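 note: yeast cells grown in 1536-well plates; yeast grown about 18 h at 30C before absorbance read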
* hit, by the source's call. Cut-off read from the data, not from the text of the source, unless noted: active = inhibition above about 30%; inactive = the rest.

For CCc1nc(NCCCn2ccnc2)c2oc3ccccc3c2n1 the results were PostGolgi ctrl 32.5*, PTK2B oligo ant -0.89, Cav32 inh 1.69 and PostGolgi yeast -3.0.
O=C(CN1CCN(Cc2ccccc2)CC1)Nc1cccc(C(F)(F)F)c1 was read as PostGolgi ctrl 2.7, PTK2B oligo ant 0.74, Cav32 inh -6.63* and PostGolgi yeast 3.2.
Screening O=c1c2ccccc2nc(SCc2nc3ccccc3s2)n1Cc1ccco1 returned PostGolgi ctrl 14.2, PTK2B oligo ant 1.41, Cav32 inh -1.75 and PostGolgi yeast 5.3.
For Cc1ccc2[nH]c(C)c(/C=N/Nc3nc4ccccc4s3)c2c1 the results were PostGolgi ctrl 68.8*, PTK2B oligo ant -0.23, Cav32 inh 0.0213 and PostGolgi yeast 48.6*.
`CC(C)Sc1nc2c(c(=O)[nH]c(=O)n2C)n1Cc1ccc(Cl)cc1` gave PostGolgi ctrl 23.4, PTK2B oligo ant -0.79 and PostGolgi yeast 3.0.
Screening Cc1sc(NC(=O)c2ccco2)c(C(c2ccncc2)N2CCOCC2)c1C (stereo not given) returned PostGolgi ctrl 33.3*, PTK2B oligo ant 0.79, Cav32 inh 0.94 and PostGolgi yeast -3.5.
Screening Cc1ccc(Cn2c(N3CCCCCC3)nc3c2c(=O)[nH]c(=O)n3C)cc1 returned PostGolgi ctrl 43.4*, PTK2B oligo ant -0.4 and PostGolgi yeast 5.9.
For C=CCn1c(CSc2nc3ccccc3s2)nnc1SCC(=O)NCc1cccnc1 the results were PTK2B oligo ant 0.31 and Cav32 inh 0.785.
For Cc1ccccc1NC(=O)C(=O)NCc1ccccn1 the results were PostGolgi ctrl 6.2, PTK2B oligo ant 0.24, Cav32 inh -4.53* and PostGolgi yeast -2.5.
`O=C(NCC(=O)N(Cc1cccs1)C(C(=O)NC1CCCC1)c1ccco1)c1cccs1` (stereo not given) gave PostGolgi ctrl 24.4, PTK2B oligo ant -0.23, Cav32 inh -1.26 and PostGolgi yeast 1.9.
For Oc1ccc(Cl)cc1-c1cc(-c2ccco2)[nH]n1 the results were PostGolgi ctrl 46.1*, PTK2B oligo ant -0.05, Cav32 inh -0.34 and PostGolgi yeast 4.4.
Screening O=C(NC1CCCCC1)C(c1ccco1)N(Cc1cccs1)C(=O)Cn1nnc2ccccc21 (stereo not given) returned PTK2B oligo ant -1.01.
For CCOC(=O)N1CCN(C(=O)c2noc(C(C)C)c2[N+](=O)[O-])CC1 the results were Cav32 inh -0.024.
For O=C(O)c1cccc(NS(=O)(=O)c2cccc3nsnc23)c1 the results were PostGolgi ctrl 8.1, PTK2B oligo ant 0.35, Cav32 inh -0.325 and PostGolgi yeast 4.6.
For CCCC(C)C(=O)Nc1nnc(C)s1 (stereo not given) the results were PostGolgi ctrl 2.7, PTK2B oligo ant -0.48, Cav32 inh 0.0637 and PostGolgi yeast -3.3.
`COc1ccc(OC)c(-n2c(-c3cc(-c4ccc(F)cc4)n[nH]3)n[nH]c2=S)c1` gave PostGolgi ctrl -2.3, PTK2B oligo ant -0.63, Cav32 inh 0.574 and PostGolgi yeast -2.7.
Screening Cc1nn(Cc2ccc(C(=O)Nc3ccccc3C(F)(F)F)o2)c(C)c1Br returned PostGolgi ctrl 34.4*, PTK2B oligo ant -1.34, Cav32 inh -2.36 and PostGolgi yeast 0.9.
Cc1sc(NC(=O)c2ccco2)c(CN2CCCCC2)c1C was read as PostGolgi ctrl 23.6, PTK2B oligo ant 1.09, Cav32 inh -0.958 and PostGolgi yeast -8.3.
For CC1(C)CC(=O)C2=C(C1)c1c(ccc3ccccc13)NC2c1ccc(Br)o1 (stereo not given) the results were PostGolgi ctrl 69.3*, PTK2B oligo ant 0.55, Cav32 inh -1.4 and PostGolgi yeast 13.7.
Screening Cc1nc2sc(C(c3ccco3)N3CCN(C(c4ccccc4)c4ccccc4)CC3)c(O)n2n1 (stereo not given) returned Cav32 inh -5.39*.
`CC(C)c1ccc(-c2nc(N3CCCCCC3)nc3n[nH]c(N)c23)cc1` gave PostGolgi ctrl 8.2, PTK2B oligo ant -4.26*, Cav32 inh 0.134 and PostGolgi yeast 0.9.
For CCOC(=O)N1CCN(C(=O)c2cn(CC)c3cc(N4CCN(C)CC4)c(F)cc3c2=O)CC1 the results were PostGolgi ctrl 2.5 and PostGolgi yeast 4.8.
`CCCc1nnc(NC(=O)C(CC)OC(=O)c2cc(C)nc3ccccc23)s1` (stereo not given) gave PostGolgi ctrl 13.9, PTK2B oligo ant -2.04, Cav32 inh -4.32* and PostGolgi yeast 7.8.
`Cc1ccc(NC(=O)C(Cc2ccccc2)N2C(=O)C3C4CCC(C4)C3C2=O)cc1Cl` (stereo not given) gave PostGolgi ctrl 19.5, PTK2B oligo ant -0.7, Cav32 inh -5.85* and PostGolgi yeast 9.1.
`CN(Cc1ccccc1)C(=O)CN(c1ccc(F)cc1)S(=O)(=O)c1ccc2c(c1)OCCO2` gave PTK2B oligo ant -2.73 and Cav32 inh -5.04*.
